Where “and” joins values, the source holds several entries; their conditions need not be identical. Equal values may be shown once. Results filed as inconclusive are left out. A structure can be active in one record and inactive in another. Calls of active or inactive are those of the source. The calls were made as follows: active = hit-call score of the fitted dose curve at least 0.9, where 1 is the maximum; inconclusive = response in the unintended direction; inactive = score below 0.9.

A word on the AC50: it is the midpoint of the concentration-response curve, whichever way the signal moves.

Test [1] is described as follows: TOX21_p53_BLA_p2_viability: Viability Assessment in the Tox21 HCT-116 p53 Agonism Beta-lactamase Assay, Phase 2 (AID 2283591).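 Also: compound exposure lasted 16 h at 37 °C; actives lower the ATP signal meaning cytotoxicity.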 In outline:
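Cytotoxicity readout: CellTiter-Glo ATP luminescence, 30 min at room temperature, after the beta-lactamase read. Cells were HCT116 exposed 16 h at 37C to compounds pin-transferred at 217-fold dilution from DMSO stocks.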

Test [2] addresses Cellular tumor antigen p53 (Homo sapiens) (UniProt P04637). The test is described as follows: TOX21_p53_BLA_p2_ratio: Tox21 HCT-116 p53 Agonism Beta-lactamase Assay, Ratio, Phase 2 (AID 2283592). Put shortly:
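Gain-of-signal p53 agonism was scored from the beta-lactamase FRET ratio (460/530 nm, 405 nm excitation) in HCT116 cells treated 16 h at 37C, 5% CO2, with DMSO serving as negative control and baseline.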

Test [3] in a line: TOX21_p53_BLA_p3_viability: Viability Assessment in the Tox21 HCT-116 p53 Agonism Beta-lactamase Assay, Phase 3 (AID 2283593).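 Also: cells exposed to compound for 16 h before reading.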 Put shortly: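 Cellular ATP was quantified by CellTiter-Glo luminescence, read after 30 min at room temperature. Beforehand, HCT116 cells (4000/well) received compound 5 h post-seeding, 217-fold diluted from DMSO, then incubated 16 h at 37C.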
Test [4] addresses Cellular tumor antigen p53 (Homo sapiens) (UniProt P04637). Kind of test: TOX21_p53_BLA_p3_ratio: Tox21 HCT-116 p53 Agonism Beta-lactamase Assay, Ratio, Phase 3 (AID 2283596). Put shortly: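 HCT116 p53-bla cells (4000/well) given compound in DMSO (217-fold dilution) after 5 h, incubated 16 h at 37C. CCF4-AM substrate 2 h at room temperature; 460/530 nm emission ratio, gain fitted against DMSO.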

A short description of test [5]: TOX21_p53_BLA_p4_viability: Viability Assessment in the Tox21 HCT-116 p53 Agonism Beta-lactamase Assay, Phase 4 (AID 2283597).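 Also: hits lower the luminescence signal meaning cytotoxicity.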 Put shortly:
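Following a 16 h exposure at 37C, the treated HCT116 wells were first read for the FRET ratio. They were then lysed with CellTiter-Glo, and ATP luminescence was recorded after 30 min at room temperature.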

The target in test [6] is Cellular tumor antigen p53 (Homo sapiens) (UniProt P04637). Kind of test: TOX21_p53_BLA_p5_ratio: Tox21 HCT-116 p53 Agonism Beta-lactamase Assay, Ratio, Phase 5 (AID 2283599). In outline: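 Beta-lactamase reporter ratio (blue 460 nm over green 530 nm, 405 nm excitation) after 2 h CCF4-AM loading, in HCT-116 cells exposed 16 h at 37 C to compounds pinned at 217-fold dilution. Increases relative to DMSO baseline scored.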
Chain of Cellular tumor antigen p53 (Homo sapiens) (P04637 whole entry, looked up): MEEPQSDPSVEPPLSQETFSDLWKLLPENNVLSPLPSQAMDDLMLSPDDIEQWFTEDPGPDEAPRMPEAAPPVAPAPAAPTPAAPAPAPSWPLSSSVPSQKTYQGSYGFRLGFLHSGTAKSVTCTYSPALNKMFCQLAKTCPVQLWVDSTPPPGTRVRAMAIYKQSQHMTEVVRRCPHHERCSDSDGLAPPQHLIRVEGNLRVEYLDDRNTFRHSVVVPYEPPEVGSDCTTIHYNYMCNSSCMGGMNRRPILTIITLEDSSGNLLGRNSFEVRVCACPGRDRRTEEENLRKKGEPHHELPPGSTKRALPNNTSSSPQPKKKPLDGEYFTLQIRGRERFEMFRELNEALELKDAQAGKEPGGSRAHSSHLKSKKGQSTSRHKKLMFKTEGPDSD

The nature of test [7]: TOX21_p53_BLA_p5_viability: Viability Assessment in the Tox21 HCT-116 p53 Agonism Beta-lactamase Assay, Phase 5 (AID 2283600). Put shortly:
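After the 460/530 nm beta-lactamase measurement, the wells received an ATP-detection luciferase reagent; signal was read 30 min later at RT. Compound treatment lasted 16 h on cells pre-incubated 5 h post-seeding.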

Test [8] can be described thus: ATG_XTT_Cytotoxicity: Cytotoxicity Assessment in the Attagene TRANS-FACTORIAL HepG2 Assay (AID 2283584).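 As to AC50: cells exposed to compound for 24 h before reading; active means loss of viability signal versus DMSO baseline.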 Put shortly: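 Viability endpoint from XTT after 24 h chemical exposure of reporter-transfected human HepG2 liver cells; signal loss fitted relative to DMSO negative control.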

Consider `CSc1ccc(Cl)cc1`, for which the call in test [1], in test [2], in test [3], in test [4], in test [5] and in test [6] was inactive. Further, the result in test [7] was inactive.
Regarding `CCCCCC/C=C/CCCCCCCC(=O)O`, the compound was classed as inactive in test [8], in test [1], in test [2], in test [3], in test [4] and in test [5]. Besides, the result in test [6] and in test [7] was inactive.
Regarding `O=C=Nc1cccc2c(N=C=O)cccc12`, in test [8], the compound was classed as inactive.
As for `C=CCOC(=O)CC(C)C`, the compound was classed as inactive in test [8], in test [1], in test [2], in test [3], in test [5] and in test [6]. The result in test [7] was inactive.
On to `CCC(=O)OC(C)c1ccccc1` (centres undefined), for which the compound was called inactive in test [8], in test [1], in test [2], in test [4], in test [6] and in test [7].
With `CC(C)OC(=O)COc1ccc(Cl)cc1Cl`, the compound was classed as inactive in test [8], in test [2], in test [3], in test [4], in test [5] and in test [6]. The call in test [7] was inactive.
As to `Cc1ccc2c(c1)OCC(=O)CO2`, the compound was classed as inactive in test [8], in test [1], in test [2], in test [4] and in test [5].
As to `Cc1cc(=O)[nH]c(C(C)C)n1`, the call in test [1], in test [2], in test [3], in test [4], in test [5] and in test [6] was inactive. The result in test [7] was inactive.
Regarding `CCCCCCCCn1sc(Cl)c(Cl)c1=O`, the AC50 is 31.5 µM (active) in test [8]; 85.9 µM (active) in test [1]; 40.7 µM (active) in test [3]; 21.7 µM (active) in test [4]; 80.4 µM (active) in test [5]. Moreover, the result in test [6] and in test [7] was inactive.
Take `CCc1cccc(C)c1N(C(=O)C(=O)O)C(C)COC` (centres undefined): the result in test [8] was inactive.
Consider `O=S(=O)(O)c1ccc(Cl)cc1`, for which the compound was classed as inactive in test [8], in test [1], in test [5] and in test [7].
`CCOC(=O)CCC(C)=O`: the compound was called inactive in test [1], in test [2], in test [4], in test [6] and in test [7].
Turning to `CN(N=O)C(=O)N[C@@H]1[C@@H](O)[C@H](O)[C@@H](CO)O[C@@H]1O`, the compound was classed as inactive in test [1], in test [2], in test [3], in test [4], in test [5] and in test [6]. Moreover, the compound was called inactive in test [7].
`CCC(C)CO` (centres undefined): the result in test [8], in test [2], in test [3], in test [4], in test [6] and in test [7] was inactive.
With `O=C1C=CC(=O)N1c1ccc(Cc2ccc(N3C(=O)C=CC3=O)cc2)cc1`, the AC50 in test [8] was 157 µM (active); in test [1], 71 µM (active); in test [2], 29.1 µM (active); in test [5] it was 75.2 µM (active); in test [6] it was 74.4 µM (active); in test [7], 86.3 µM (active). Moreover, the compound was classed as inactive in test [3] and in test [4].
As to `CCC/C=C/CO`, the call in test [8], in test [1], in test [2], in test [4], in test [6] and in test [7] was inactive.
For `Cc1ccc(O)cn1`, the outcome in test [8] was inactive.
`c1ccc(C[P+](c2ccccc2)(c2ccccc2)c2ccccc2)cc1`: the compound was classed as inactive in test [8].
Regarding `CCOC(C=C(C)CCC=C(C)C)OCC`, the compound was called inactive in test [8].
The same measure, in the same setting: to `O=C1OC(=O)c2ccc3c4c(ccc1c24)C(=O)OC3=O` belongs “inactive”.
Regarding `CO[Si](CCCOCC1CO1)(OC)OC` (centres undefined), the compound was called inactive in test [8], in test [1], in test [3], in test [4], in test [5] and in test [6]. Also, the compound was called inactive in test [7]. In test [2], the AC50 is 86.5 µM (active).
Take `CC(C)(C)C(=O)C1C(=O)c2ccccc2C1=O`: the compound was called inactive in test [8], in test [1], in test [2], in test [3], in test [5] and in test [6]. Also, the compound was called inactive in test [7]. Further, the concentration at half-maximal activity (AC50) in test [3] is 62 µM (active); in test [4], 42.7 µM (active) and 35.6 µM (active); in test [6] it was 67.3 µM (active).
Regarding `CC(C)CC=C(C=O)c1ccccc1`, the call in test [1], in test [3], in test [4] and in test [5] was inactive.
With `COC(=O)c1ccc(C=O)cc1`, the outcome in test [8], in test [2], in test [4], in test [6] and in test [7] was inactive.
For `Cc1cc(C)c(O)c(C(C)(C)C)c1`, the compound was called inactive in test [8].
For `CC(C)(C)c1cc(CCC(=O)NCCCCCCNC(=O)CCc2cc(C(C)(C)C)c(O)c(C(C)(C)C)c2)cc(C(C)(C)C)c1O`, the result in test [8] was inactive.
Consider `CC(C)CCCC(C)CCO` (centres undefined), for which the result in test [8], in test [1], in test [2], in test [3], in test [6] and in test [7] was inactive.
As for `CC(O)C#CC(C)O` (centres undefined), the outcome in test [1], in test [2], in test [3], in test [4], in test [5] and in test [6] was inactive. Also, the compound was called inactive in test [7].
Take `O=C1c2c(O)ccc(Nc3ccc(CCO)cc3)c2C(=O)c2c([N+](=O)[O-])ccc(O)c21`: the call in test [8], in test [1], in test [2], in test [5] and in test [6] was inactive.
Turning to `C=C(C)CCCC`, in test [8], the result was inactive.

(Values after PubChem BioAssay (EPA / NIEHS).)
